# Assay outcomes: PubChem, Broad Institute
# Compounds with a hit are over-represented: about 7.7% of the library has one in this group of screens.
# Hedgehog inh – blocks Sonic Hedgehog signaling | Shh-LIGHT2 Gli-luciferase reporter, 30 h | 22,000 tested, 2.1% active | inhibition, % (no concentration beside the values);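 active means mean inhibition across valid replicates above about 65%, limit read from the data; inconclusive means mean under the limit, yet half or more replicates past it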;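 further: pathway switched on by Shh-conditioned medium diluted 1 in 25 in low serum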
# NOMO-1 viab – STK33 inhibitor candidate reducing NOMO-1 cell viability; AID 2330; inhibition, % (concentration not given with the values); 37,000 tested, 7.5% active; NOMO-1 AML viability, CellTiter-Glo luminescence, 72 h; in the data active means inhibition above about 80%; inconclusive means no clear call, values can overlap the other calls
# PD-1 reverse act – reversal of PD-1 mediated T-cell inhibition. 29,000 tested, under 10 active. primary human CD4 T cells, PD-L1 beads, CellTiter-Glo 96 h. activation, % (no concentration beside the values); call rule not given here;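 further: 0% = median vehicle wells and 100% = positive control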
# Numbers without * were called inactive; ? = inconclusive; / = no result given.
SMILES,Hedgehog inh,NOMO-1 viab,PD-1 reverse act
O=[N+]([O-])c1ccccc1S(=O)(=O)N1CCN(S(=O)(=O)Cc2ccccc2)CC1,/,35.6,3.1
CC(C)NC(=O)N(C)C[C@@H]1Oc2c(NC(=O)CCCCCC(=O)Nc3ccccc3N)cccc2C(=O)N([C@H](C)CO)C[C@H]1C,/,6.6,0.7
Cc1nc2sccn2c(=O)c1CCN1CCC(=C(c2ccccc2)c2ccc(F)cc2)CC1,70.9*,29.2,-2.5
COc1ccc(S(=O)(=O)Nc2ccc3c(c2)CC(=O)N([C@@H](C)CO)C[C@H](C)[C@H](CN(C)Cc2ccc(C(=O)Nc4ccccc4N)cc2)O3)cc1,/,140.4*,-0.7
COc1ccc(NC(=O)Nc2ccc3c(c2)C(=O)N([C@H](C)CO)C[C@H](C)[C@H](CN(C)Cc2ccc(C(F)(F)F)cc2)OCCCC[C@@H](C)O3)cc1,47.0,121.8*,-2.8
CCC(Sc1nnc2c(n1)[nH]c1ccccc12)C(=O)Nc1cccc2ccccc12 (configuration not stated),/,29.7,0.6
C[C@H]1CN([C@@H](C)CO)C(=O)Cc2cc(NC(=O)Nc3ccccc3)ccc2O[C@H]1CN(C)S(=O)(=O)c1ccc(Cl)cc1,10.9,113.2*,-0.8
O=[N+]([O-])c1ccccc1-c1ccc(-c2nn3c(-c4ccccc4)nnc3s2)o1,/,64.8,-1.8
CC(=O)c1ccc(NC(=O)C(C)N2C(=O)C3C4C=CC(C5CC45)C3C2=O)cc1 (configuration not stated),/,6.3,/
C[C@@H]1CC(=O)c2c(ccc3c2C(=O)c2cccc(O)c2C3=O)C1,-10.2,71.3,1.1
Cc1ccc(-c2noc(CN(C(=O)c3ccccc3-c3ccccc3)C(C)C)n2)cc1,/,87.4*,/
Clc1ccc2nc(Cl)cc(-c3ccccc3)c2c1,0.7,70.8,-0.9
OC(CNCc1ccccc1)Cn1c2ccccc2c2ccccc21 (configuration not stated),/,111.3*,/
COc1ccc(C2CC(=O)c3c(O)cc(O[C@@H]4O[C@H](CO[C@@H]5O[C@@H](C)[C@H](O)[C@@H](O)[C@H]5O)[C@@H](O)[C@H](O)[C@H]4O)cc3O2)cc1 (some centres not stated),-30.4,12.3,1.1
C[C@@H]1CN([C@H](C)CO)C(=O)Cc2cc(NS(=O)(=O)c3ccc(Cl)cc3)ccc2O[C@H]1CN(C)Cc1ccc(C(=O)Nc2ccccc2N)cc1,/,62.4,-1.7
CCOC(=O)c1ccc(NC(=O)c2ccco2)cc1,-115.1,7.8,1.6
O=C(CCCOc1ccc(Cl)cc1Cl)Nc1ccc2c(c1)C(=O)NC2=O,/,26.9,/
Cc1cc2ccccc2n2c(SCC(=O)NCc3ccco3)nnc12,/,111.5*,-0.1
C[C@@H]1CN([C@H](C)CO)C(=O)Cc2cc(NC(=O)C3CC3)ccc2O[C@H]1CN(C)Cc1ccc(C(=O)Nc2ccccc2N)cc1,/,44.5,-4.4
COC(=O)c1ccc(-n2nnnc2SCC(=O)Nc2ccccc2)cc1,/,46.7,1.6
COc1ccc(NC(=O)CC(=O)CSc2ccccc2)cc1,-1.5,112.3*,-2.1
Cc1ccc(S(=O)(=O)N(C)C[C@@H]2Oc3ccc(NC(=O)CCC(F)(F)F)cc3CC(=O)N([C@H](C)CO)C[C@H]2C)cc1,-41.1,-10.9,/
C[C@@H]1CN([C@@H](C)CO)C(=O)c2cc(NC(=O)Nc3ccccc3)ccc2O[C@H]1CN(C)Cc1ccc(-c2ccccc2)cc1,9.2,111.8*,-2.0
C[C@@H]1CN([C@@H](C)CO)C(=O)c2cccc(NC(=O)Nc3ccc(C(F)(F)F)cc3)c2O[C@H]1CN(C)CC1CC1,2.5,82.6*,-6.0
C[C@@H]1CN([C@H](C)CO)C(=O)Cc2cc(NC(=O)Nc3ccc(C(F)(F)F)cc3)ccc2O[C@H]1CN(C)Cc1ccc(C(=O)O)cc1,-13.6,12.8,1.3
SMILES,Hedgehog inh,NOMO-1 viab,PD-1 reverse act
C[C@H]1CN([C@@H](C)CO)C(=O)c2cc(NC(=O)Nc3ccc(F)cc3)ccc2O[C@H]1CN(C)Cc1ccccc1,/,14.2,/
C[C@H](CO)N1C[C@H](C)[C@@H](CN(C)CC2CCCCC2)Oc2c(NC(=O)Nc3ccc(C(F)(F)F)cc3)cccc2C1=O,-72.9,120.6*,-5.4
CCOC(=O)c1nn(-c2ccccc2)c(C#N)c1NC(=O)c1nn(CC)cc1Br,65.8*,115.0*,1.6
COC(=O)c1c(C)oc2ccc(N(C(=O)c3ccncc3)S(=O)(=O)c3ccc(OC)cc3)cc12,/,111.5*,-4.0
CCOC(=O)CC1=NN(c2ccccc2)C(=O)/C1=C\c1cc(OC)c(OC)cc1OC,/,44.0,0.0
COc1ccc(NC(=O)Nc2ccc3c(c2)C(=O)N([C@H](C)CO)C[C@H](C)[C@H](CN(C)Cc2ccncc2)O3)cc1,-12.8,93.6*,0.2
C[C@H]1CN([C@@H](C)CO)C(=O)c2cc(NC(=O)Nc3ccccc3)ccc2O[C@H]1CN(C)Cc1ccncc1,30.3,97.7*,0.5
C[C@H]1CN([C@@H](C)CO)C(=O)Cc2cc(NS(=O)(=O)c3ccc(Cl)cc3)ccc2O[C@@H]1CN(C)CC1CC1,4.9,9.4,/
C[C@H]1CN([C@@H](C)CO)C(=O)c2cccc(NC(=O)Nc3ccc(C(F)(F)F)cc3)c2O[C@H]1CN(C)S(=O)(=O)c1cccs1,-9.5,90.5*,-3.5
c1ccc(CNc2ncnc3scc(C4COc5ccccc5O4)c23)cc1 (configuration not stated),/,18.6,0.8
Cc1ccc2c(C)c(C(=O)Nc3sc4c(c3C(=O)NCC3CCCO3)CCC4)oc2c1 (configuration not stated),/,35.3,/
Cc1ccc2c(C)c(C(=O)Nc3sc4c(c3C(=O)NCc3cccnc3)CCCC4)oc2c1,/,0.0,/
C[C@H](CO)N1C[C@H](C)[C@@H](CN(C)Cc2ccc(-c3ccccc3)cc2)Oc2ccc(NC(=O)Nc3ccc(F)cc3)cc2C1=O,/,67.7,-0.6
O=C(CSc1n[nH]c(-c2ccccc2Cl)n1)c1ccc(O)c(O)c1,/,72.9,/
CC1CCN(S(=O)(=O)c2cccc(C(=O)NC(C)(C)CO)c2)CC1,/,6.0,-0.5
COC(=O)CNC(=O)c1cc2nc(-c3ccc(C)c(C)c3)cc(C(F)(F)F)n2n1,/,22.8,-1.3
c1ccc2c(c1)n(CCN1CCOCC1)c1nc(C34CC5CC(CC(C5)C3)C4)cn21,/,49.8,/
O=C(CSc1nnc(-c2ccc(Cl)cc2)n1-c1ccc(F)cc1)Nc1ccccc1Cl,/,30.1,/
COc1ccc(OC)c(C(=O)CSc2nnc(-c3ccco3)n2C)c1,/,2.1,1.4
C=C1C(=O)O[C@H]2C1CCC(C)=C1C(=O)C=C(C)[C@@H]12 (some centres not stated),-8.5,114.9*,1.1
NNC(=O)CNC(=O)c1ccccc1,-32.8,42.8,2.8
O=C(COc1ccc(Cl)cc1Cl)Nc1ccccc1CO,/,2.5,/
CCCCC1(Cc2ccccc2)C(=O)Nc2ccccc2C1=O (configuration not stated),/,43.9,-2.0
C[C@H]1CN([C@@H](C)CO)C(=O)Cc2cc(NC(=O)Nc3ccc(C(F)(F)F)cc3)ccc2O[C@@H]1CN(C)Cc1ccncc1,37.9,20.1,/
Cc1ccc2oc(C(=O)Nc3sc4c(c3C(=O)NCc3ccco3)CCC4)c(C)c2c1,/,120.3*,/
C[C@H]1CN([C@@H](C)CO)C(=O)Cc2cc(NC(=O)Nc3cccc4ccccc34)ccc2O[C@@H]1CN(C)Cc1ccc(Cl)c(Cl)c1,-2.1,108.3*,2.4
